This note sets out measurements from PubChem BioAssay (Tox21).

Experiment [1] is described as follows: qHTS assay to identify small molecule agonists of the sonic hedgehog signaling (Shh) pathway (AID 1259368).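 Further: NIH/3T3-derived 3T3Gli1-Luc cells carrying a stable Gli1-driven firefly luciferase reporter; series mostly up to about 92 µM; nearly all actives have a fitted effect of over 15% in size.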 Summed up: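 Mouse fibroblast (NIH/3T3) reporter cells with stably integrated Gli1-Luc were treated 24 hr with compound; firefly luciferase luminescence served as the read-out.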
Experiment [2] can be described thus: qHTS assay to identify small molecule antagonists of the sonic hedgehog signaling (Shh) pathway (AID 1259369). Further: nearly all actives have a fitted effect of over 45% in size. Summed up: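 Conditioned medium drives Shh signalling in 3T3Gli1-Luc cells; compounds in DMSO co-applied, 24hr at 37 C, then luciferase luminescence.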
Experiment [3] concerns the target Estrogen receptor beta (Homo sapiens) (UniProt Q92731). In words: qHTS assay to identify small molecule agonists of the estrogen receptor beta (ER-beta) signaling pathway (AID 1259377; active means well fitted activation curve with a large enough effect in the signal ratio in the repeat runs, not every such curve was filed as active; the % refers to the signal ratio). Put shortly: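 Ratiometric beta-lactamase FRET read-out came after 2 h substrate loading at room temperature. It followed 16 h compound treatment at 37C of GripTite HEK293T cells carrying a UAS-bla reporter, plated in 2% charcoal-stripped FBS medium.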
For orientation: Quantitative high-throughput screening tests each substance at several concentrations.

Experiment [4] shares this target. The experiment in a line: qHTS assay to identify small molecule antagonists of the estrogen receptor beta (ER-beta) signaling pathway (AID 1259378; active means well fitted inhibition curve with a large enough effect in the signal ratio in the repeat runs, not every such curve was filed as active; the % refers to the signal ratio). Put shortly: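 ER-beta-UAS-bla HEK293T (GripTite) cells in 2% charcoal-stripped FBS medium were preincubated 6 hr at 37C, dosed with compound, then stimulated with 1 nM E2 (final) for 16 hr; beta-lactamase reporter read by B/G FRET fluorescence after 2 hr substrate loading.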

Experiment [5] can be described thus: qHTS assay to identify small molecule agonists of the androgen receptor (AR) signaling pathway in the presence of an antagonist - cell viability counter screen (AID 1259379; active means well fitted curve in the direction sought with a large enough effect in the repeat runs; an effect the other way counts as inactive or inconclusive; further: nearly all actives have a fitted effect of over 25% in size; further: potency means the concentration at half of the fitted maximal effect;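 on activity change, negative = cytotoxicity: MDA-kb2 human breast cancer cells carrying an MMTV luciferase reporter; series mostly up to about 92 µM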). Put shortly: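 A CellTiter-Fluor read-out measured viability of MDA-kb2 reporter cells (MMTV promoter with AR and GR response elements). Treatment: nilutamide 3.0uM final with compounds at 15 concentrations, 16 hr, 37C, 0% CO2.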

A short description of experiment [6]: qHTS assay to identify small molecule agonists of the estrogen receptor beta (ER-beta) signaling pathway - cell viability counter screen (AID 1259380; active means well fitted curve in the direction sought with a large enough effect in the repeat runs; an effect the other way counts as inactive or inconclusive; further: nearly all actives have a fitted effect of over 30% in size). Put shortly: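 Cells used were ER-beta-UAS-bla HEK293T in medium with 2% charcoal-stripped FBS. They were treated for 16 hr at 37C. Viability came from CellTiter-Glo luminescence.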
For experiment [7], the target named is Androgen receptor (Homo sapiens) (UniProt P10275). The experiment in a line: qHTS assay to identify small molecule agonists of the androgen receptor (AR) signaling pathway in the presence of an antagonist (AID 1259381). Further: nearly all actives have a fitted effect of over 15% in size. Put shortly:
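Using human MDA-kb2 cells with an MMTV promoter–luciferase construct (AR and GR response elements), agonist activity is scored under 3.0uM nilutamide (final) co-treatment; 16hr incubation, 37C, luminescence readout via ONE-Glo.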

Experiment [8] can be described thus: qHTS assay to identify small molecule antagonists of the estrogen receptor beta (ER-beta) signaling pathway - cell viability counter screen (AID 1259382; active means well fitted curve in the direction sought with a large enough effect in the repeat runs; an effect the other way counts as inactive or inconclusive; further: series mostly up to about 92 µM; nearly all actives have a fitted effect of over 55% in size). Put shortly:
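Agonist-stimulated (1nM E2) ER-beta-UAS-bla HEK293T cells are incubated with library compounds for 16 hr at 37C. Cell viability is then assessed in the reporter-assay wells by adding CellTiter-Glo and reading luminescence after 30 min.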

In experiment [9] the target is Estrogen receptor (Homo sapiens) (UniProt P03372). The experiment in a line: qHTS assay to identify small molecule agonists of the estrogen receptor alpha (ER-alpha) signaling pathway in the presence of an antagonist (AID 1259383). Further: top concentration of the series differs between compounds; nearly all actives have a fitted effect of over 15% in size. Summed up:
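Using VM7Luc4E2 cells seeded 24hr before treatment, antagonist ICI-182,780 (10.0nM final) was added, followed by compounds at 15 concentrations. Plates incubated 22hr; ONE-Glo luminescence quantified reporter activity.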

Experiment [10] is described as follows: qHTS assay to identify small molecule agonists or antagonists of the thyroid stimulating hormone receptor (TSHR) signaling pathway - wild type cell line counter screen (AID 1259384). Summed up: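 Wild-type HEK293 cells were plated 18 h at 37 C/5% CO2, pin-dosed with compound plus Ro20-1724 medium, held 30 min at room temperature, then given cAMP-d2 and anti-cAMP-cryptate; fluorescence was read after 1 h. Fifteen concentrations, triplicate.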

Experiment [11] addresses Thyrotropin receptor (Homo sapiens) (UniProt P16473). The experiment in a line: qHTS assay to identify small molecule antagonists of the thyroid stimulating hormone receptor (TSHR) signaling pathway (AID 1259385). Further: nearly all actives have a fitted effect of over 20% in size. Summed up:
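TSHR-HEK293 cells were plated and held 18 h at 37C/5% CO2, then given compound plus Ro20-1724 and stimulated with TSH at 1.5 ng/mL final. After 30 min at room temperature, cAMP was detected with cAMP-d2/anti-cAMP-cryptate (1 h) by fluorescence.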

A short description of experiment [12]: qHTS assay to identify small molecule agonists of the estrogen receptor alpha (ER-alpha) signaling pathway in the presence of an antagonist - cell viability counter screen (AID 1259386; active means well fitted curve in the direction sought with a large enough effect in the repeat runs; an effect the other way counts as inactive or inconclusive;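 further: series mostly up to about 92 µM; cells exposed to compounds for 22 h at 37 °C before the viability read; nearly all actives have a fitted effect of over 30% in size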). Summed up:
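ICI-182,780 at 10.0nM final accompanies the compound titration (15 concentrations, 22hr, 37C) on VM7Luc4E2 cells. The CellTiter-Fluor fluorescence readout runs in the same wells as the luciferase assay.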

In experiment [13] the target is Progesterone receptor (Homo sapiens) (UniProt P06401). The experiment in a line: qHTS assay to identify small molecule agonists of the progesterone receptor (PR) signaling pathway (AID 1346784). Further: nearly all actives have a fitted effect of over 30% in size. Put shortly:
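Agonist qHTS: compounds pinned onto 3,000 PR-UAS-bla HEK 293T cells per well in charcoal-stripped serum medium, 16hr at 37C, then beta-lactamase activity measured by LiveBLAzer FRET fluorescence after 2 hours at room temperature.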

Experiment [14] has the same target. In words: qHTS assay to identify small molecule antagonists of the progesterone receptor (PR) signaling pathway (AID 1346795; active means well fitted inhibition curve with a large enough effect in the signal ratio in the repeat runs, not every such curve was filed as active; the % refers to the signal ratio). Summed up: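 Antagonist mode with agonist R5020 at 1 nM final and 16 hr incubation at 37C. Reporter was beta-lactamase driven by UAS in HEK293T (PR-UAS-bla), 2% charcoal-stripped serum; signal from LiveBLAzer FRET substrate, 2 hr at room temperature.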

Experiment [15] in a line: qHTS assay to identify small molecule antagonists of the progesterone receptor (PR) signaling pathway - cell viability counter screen (AID 1346798; active means well fitted curve in the direction sought with a large enough effect in the repeat runs; an effect the other way counts as inactive or inconclusive; further: series mostly up to about 92 µM; nearly all actives have a fitted effect of over 50% in size). Put shortly:
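Cytotoxicity read as CellTiter-Glo luminescence (30 min, room temperature) in the same wells as the beta-lactamase readout. HEK293T PR-UAS-bla cells in charcoal-stripped 2% FBS received compound and R5020, then 16 h at 37C, 5% CO2.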

Experiment [16] can be described thus: qHTS assay to identify small molecule agonists of the progesterone receptor (PR) signaling pathway - cell viability counter screen (AID 1346799). Further: nearly all actives have a fitted effect of over 45% in size. Summed up: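 Cytotoxicity measured by CellTiter-Glo luminescence (30 min, RT) in the same wells as the PR beta-lactamase agonist read. Those HEK293T cells had 16 h compound treatment at 37 C in 2% charcoal-stripped FBS medium.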

The nature of experiment [17]: qHTS assay to identify small molecule antagonists of the TGF-beta/Smad signaling pathway - cell viability counter screen (AID 1346824; active means well fitted curve in the direction sought with a large enough effect in the repeat runs; an effect the other way counts as inactive or inconclusive; further: nearly all actives have a fitted effect of over 50% in size). Put shortly:
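SBE-bla HEK 293T cells were plated overnight at 37 C, then given compounds in DMSO plus TGF-beta1 (added as 0.25 ng/mL solution) for 5 hr. After the bla read, CellTiter-Glo was added to the same wells and luminescence read after 30 min at room temperature.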

Experiment [18] in a line: qHTS assay to identify small molecule agonists of the TGF-beta/Smad signaling pathway - cell viability counter screen (AID 1346829; active means well fitted curve in the direction sought with a large enough effect in the repeat runs; an effect the other way counts as inactive or inconclusive; further: top concentration of the series differs between compounds; nearly all actives have a fitted effect of over 45% in size). Summed up: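 Tox21 qHTS format: SBE-bla HEK 293T cells treated with DMSO-dissolved compounds for 5 hr; CellTiter-Glo luminescence after 30 min at room temperature.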
A short description of experiment [19]: qHTS assay to identify small molecule agonists of the TGF-beta/Smad signaling pathway (AID 1346859; active means well fitted activation curve with a large enough effect in the signal ratio in the repeat runs, not every such curve was filed as active; the % refers to the signal ratio; further: series mostly up to about 77 µM). Put shortly: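 Fluorescence (ex 405 nm; em 460 and 530 nm) was read 2 h after LiveBLAzer FRET substrate at RT. The preceding compound treatment of overnight-plated SBE-bla HEK293T cells lasted 5 h at 37 C.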
The target in experiment [20] is Thyrotropin-releasing hormone receptor (Homo sapiens) (UniProt P34981). The experiment in a line: qHTS assay to identify small molecule antagonists of the thyrotropin-releasing hormone receptor (TRHR) signaling pathway (AID 1346877; active means well fitted inhibition curve with a large enough effect in the repeat runs, not every such curve was filed as active; further: series mostly up to about 51 µM). Put shortly: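 Screening used HEK293 cells engineered with TRHR, with a brief 5 min room-temperature compound exposure preceding addition of TRH to 1 nM. The read-out was kinetic calcium-dye fluorescence, concentration-response from 15 doses in triplicate.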
Chain of Thyrotropin-releasing hormone receptor (Homo sapiens) (P34981 whole entry, looked up): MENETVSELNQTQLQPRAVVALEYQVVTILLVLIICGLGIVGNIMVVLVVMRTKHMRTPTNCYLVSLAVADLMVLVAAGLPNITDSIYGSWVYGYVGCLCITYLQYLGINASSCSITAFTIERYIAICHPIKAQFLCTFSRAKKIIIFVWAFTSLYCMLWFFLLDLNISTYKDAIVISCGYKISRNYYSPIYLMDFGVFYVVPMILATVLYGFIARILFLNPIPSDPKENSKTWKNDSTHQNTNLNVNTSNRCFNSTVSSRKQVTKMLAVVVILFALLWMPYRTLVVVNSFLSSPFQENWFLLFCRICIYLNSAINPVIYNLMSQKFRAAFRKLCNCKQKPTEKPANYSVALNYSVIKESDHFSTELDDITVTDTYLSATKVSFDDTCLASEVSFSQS

SMILES strings stand for the structures. A number with no mark means an inactive call. Records with an inconclusive call do not appear. The source made the active and inactive calls. Unless noted, the call rests on the fitted dose curve.
On the % scale 0 is the no-effect control and ±100 the full control effect.

Chain of Progesterone receptor (Homo sapiens) (P06401 whole entry, looked up): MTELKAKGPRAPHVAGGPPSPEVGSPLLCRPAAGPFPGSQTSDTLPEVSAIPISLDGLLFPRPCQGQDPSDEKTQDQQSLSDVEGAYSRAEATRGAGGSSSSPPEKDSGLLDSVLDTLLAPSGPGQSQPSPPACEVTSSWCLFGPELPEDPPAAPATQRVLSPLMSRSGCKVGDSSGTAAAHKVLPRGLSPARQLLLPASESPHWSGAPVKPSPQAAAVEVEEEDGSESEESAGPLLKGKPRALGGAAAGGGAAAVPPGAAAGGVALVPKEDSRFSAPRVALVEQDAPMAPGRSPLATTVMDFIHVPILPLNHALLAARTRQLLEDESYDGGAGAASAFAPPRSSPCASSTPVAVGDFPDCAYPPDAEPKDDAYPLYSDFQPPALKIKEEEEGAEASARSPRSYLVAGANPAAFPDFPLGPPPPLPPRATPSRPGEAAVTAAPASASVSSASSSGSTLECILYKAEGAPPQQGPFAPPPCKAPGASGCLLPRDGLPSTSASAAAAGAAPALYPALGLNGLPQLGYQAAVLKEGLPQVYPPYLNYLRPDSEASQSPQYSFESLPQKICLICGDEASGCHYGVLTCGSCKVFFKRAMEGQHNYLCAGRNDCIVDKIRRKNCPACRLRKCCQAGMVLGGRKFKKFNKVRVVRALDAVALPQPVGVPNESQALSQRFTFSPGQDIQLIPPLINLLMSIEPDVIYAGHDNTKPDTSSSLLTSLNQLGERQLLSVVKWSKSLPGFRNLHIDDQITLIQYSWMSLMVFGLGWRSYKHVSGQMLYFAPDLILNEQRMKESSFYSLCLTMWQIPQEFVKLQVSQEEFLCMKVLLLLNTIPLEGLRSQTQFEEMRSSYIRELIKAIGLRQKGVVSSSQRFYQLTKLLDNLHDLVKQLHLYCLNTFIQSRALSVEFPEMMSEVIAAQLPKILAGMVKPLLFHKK
Chain of Androgen receptor (Homo sapiens) (P10275 whole entry, looked up): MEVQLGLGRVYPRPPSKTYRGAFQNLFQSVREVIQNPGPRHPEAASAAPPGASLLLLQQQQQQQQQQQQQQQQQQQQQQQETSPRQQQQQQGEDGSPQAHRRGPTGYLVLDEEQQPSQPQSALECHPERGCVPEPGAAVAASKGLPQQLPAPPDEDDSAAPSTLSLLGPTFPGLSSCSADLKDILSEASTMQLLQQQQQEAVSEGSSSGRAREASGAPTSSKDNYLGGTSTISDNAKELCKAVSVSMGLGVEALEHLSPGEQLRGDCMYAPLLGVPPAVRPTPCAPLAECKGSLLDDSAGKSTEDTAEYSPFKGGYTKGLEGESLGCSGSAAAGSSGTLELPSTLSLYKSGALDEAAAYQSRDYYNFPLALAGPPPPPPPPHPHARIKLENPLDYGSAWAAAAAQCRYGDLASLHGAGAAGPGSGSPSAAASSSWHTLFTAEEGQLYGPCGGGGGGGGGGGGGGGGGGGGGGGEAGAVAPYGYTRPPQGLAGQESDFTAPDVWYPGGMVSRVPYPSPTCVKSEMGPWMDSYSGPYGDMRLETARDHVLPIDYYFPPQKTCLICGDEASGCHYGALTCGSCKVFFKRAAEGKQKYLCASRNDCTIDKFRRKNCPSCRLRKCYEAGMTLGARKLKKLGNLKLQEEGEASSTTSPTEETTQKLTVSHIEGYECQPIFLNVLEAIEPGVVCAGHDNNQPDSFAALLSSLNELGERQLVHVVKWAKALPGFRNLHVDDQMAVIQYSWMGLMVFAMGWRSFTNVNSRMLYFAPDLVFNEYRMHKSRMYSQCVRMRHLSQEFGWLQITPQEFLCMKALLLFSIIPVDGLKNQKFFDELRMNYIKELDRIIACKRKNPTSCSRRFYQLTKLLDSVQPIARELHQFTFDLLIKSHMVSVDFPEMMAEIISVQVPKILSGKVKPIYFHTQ
Chain of Estrogen receptor (Homo sapiens) (P03372 whole entry, looked up): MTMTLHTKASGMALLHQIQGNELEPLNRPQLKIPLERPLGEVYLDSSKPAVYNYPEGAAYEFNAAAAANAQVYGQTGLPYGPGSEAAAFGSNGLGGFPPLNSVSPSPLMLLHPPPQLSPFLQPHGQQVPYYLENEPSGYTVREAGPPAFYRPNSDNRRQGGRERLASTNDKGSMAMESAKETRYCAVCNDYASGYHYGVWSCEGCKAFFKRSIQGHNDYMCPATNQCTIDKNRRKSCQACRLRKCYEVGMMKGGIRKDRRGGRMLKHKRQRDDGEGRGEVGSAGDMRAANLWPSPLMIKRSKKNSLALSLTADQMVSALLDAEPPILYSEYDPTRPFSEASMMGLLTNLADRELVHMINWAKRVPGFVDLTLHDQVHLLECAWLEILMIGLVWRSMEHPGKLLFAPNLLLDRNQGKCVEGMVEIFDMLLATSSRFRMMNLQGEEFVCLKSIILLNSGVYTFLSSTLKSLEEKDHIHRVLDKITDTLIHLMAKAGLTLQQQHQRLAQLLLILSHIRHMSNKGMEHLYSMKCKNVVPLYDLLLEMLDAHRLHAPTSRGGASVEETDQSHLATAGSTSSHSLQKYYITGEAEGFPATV
Chain of Estrogen receptor beta (Homo sapiens) (Q92731 whole entry, looked up): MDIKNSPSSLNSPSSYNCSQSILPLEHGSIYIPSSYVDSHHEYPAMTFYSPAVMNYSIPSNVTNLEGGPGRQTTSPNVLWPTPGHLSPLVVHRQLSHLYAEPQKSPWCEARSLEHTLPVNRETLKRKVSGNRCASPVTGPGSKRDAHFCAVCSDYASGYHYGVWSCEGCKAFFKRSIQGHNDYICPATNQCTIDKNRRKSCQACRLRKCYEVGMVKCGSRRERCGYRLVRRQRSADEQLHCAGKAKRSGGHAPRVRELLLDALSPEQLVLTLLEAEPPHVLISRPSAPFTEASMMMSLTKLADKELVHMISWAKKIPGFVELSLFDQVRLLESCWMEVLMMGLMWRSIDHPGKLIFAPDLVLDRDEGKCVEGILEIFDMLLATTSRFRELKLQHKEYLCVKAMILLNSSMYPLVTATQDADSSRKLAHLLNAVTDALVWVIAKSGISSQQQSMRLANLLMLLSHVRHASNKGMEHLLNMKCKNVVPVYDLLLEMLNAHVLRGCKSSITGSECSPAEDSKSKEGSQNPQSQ
Chain of Thyrotropin receptor (Homo sapiens) (P16473 whole entry, looked up): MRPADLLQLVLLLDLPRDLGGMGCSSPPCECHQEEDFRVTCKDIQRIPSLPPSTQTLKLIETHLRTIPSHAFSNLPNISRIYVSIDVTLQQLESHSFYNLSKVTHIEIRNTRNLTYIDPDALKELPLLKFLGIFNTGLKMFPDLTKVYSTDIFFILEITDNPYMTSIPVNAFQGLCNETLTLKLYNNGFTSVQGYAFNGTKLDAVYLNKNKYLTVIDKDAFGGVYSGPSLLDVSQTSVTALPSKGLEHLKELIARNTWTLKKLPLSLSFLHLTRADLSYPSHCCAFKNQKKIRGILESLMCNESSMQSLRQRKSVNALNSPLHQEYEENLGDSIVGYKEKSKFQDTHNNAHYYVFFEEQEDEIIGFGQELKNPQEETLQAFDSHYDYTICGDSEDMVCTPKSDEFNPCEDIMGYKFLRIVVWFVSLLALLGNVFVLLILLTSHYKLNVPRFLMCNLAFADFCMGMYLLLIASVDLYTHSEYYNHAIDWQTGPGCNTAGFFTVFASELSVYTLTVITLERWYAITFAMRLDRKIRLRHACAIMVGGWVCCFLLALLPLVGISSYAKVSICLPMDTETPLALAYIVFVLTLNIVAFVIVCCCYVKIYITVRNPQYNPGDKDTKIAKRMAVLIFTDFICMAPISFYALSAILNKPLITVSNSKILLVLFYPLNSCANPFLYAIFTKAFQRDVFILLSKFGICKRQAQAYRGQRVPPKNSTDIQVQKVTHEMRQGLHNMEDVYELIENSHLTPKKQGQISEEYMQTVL

Consider `CC(=O)OC(C)OC(=O)C(C)c1ccc(-c2ccccc2)c(F)c1` (stereo not drawn), for which the compound was classed as inactive in experiment [1], in experiment [4], in experiment [8], in experiment [9], in experiment [10] and in experiment [11]. For the same compound, the call in [17], in [18] and in [19] was inactive. Moreover, the Potency entry in experiment [2], in experiment [3], in experiment [5], in experiment [6], in [7] and in [12] was “inactive” throughout. The Potency entry in experiment [13], in experiment [14], in [15] and in experiment [16] was “inactive” in each case.
Turning to `O=C(O)CCSSCCC(=O)O`, the result in experiment [1], in [4], in experiment [8], in experiment [9], in [10] and in experiment [11] was inactive. Moreover, the compound was called inactive in [17], in [18], in experiment [19] and in [20]. Further, the Potency entry in experiment [2], in experiment [3], in experiment [5], in [6], in experiment [7] and in experiment [12] was “inactive” in each case. For the same compound, the Potency entry in [13], in experiment [14], in experiment [15] and in experiment [16] was “inactive” each time.
On to `CN1CCN(CC(=O)N2c3ccccc3C(=O)Nc3cccnc32)CC1`, for which the activity change in experiment [1] is 0.176% [at 8.39 µM]. The activity change, negative = inhibition was 12.8% [at 8.39 µM] in [2] and 9.85% [at 8.39 µM] in experiment [14]. Further, the activation is 7.01% [at 8.39 µM] in [3], 0.843% [at 8.39 µM] in [9], -0.718% [at 8.39 µM] in experiment [13] and -0.857% [at 6.97 µM] in [19]. Besides, the activity, negative = inhibition in [4] was 0.518% [at 8.39 µM]. Besides, the activity change, negative = cytotoxicity in experiment [5] was -6.25% [at 8.39 µM]; in experiment [6] it was 5.53% [at 8.39 µM]; in experiment [8] it was 9.64% [at 8.39 µM]; in [12] it was -1.63% [at 8.39 µM]; in [15], 1.84% [at 8.39 µM]; in [16], -2.12% [at 8.39 µM]. Moreover, in [18], the activity change, negative = cytotoxicity was -15% [at 6.97 µM]. The cAMP activity change in [10] was -2.81% [at 8.39 µM]. Also, the viability change, negative = cytotoxic in [17] is -11.9% [at 6.97 µM].
For the compound `COc1ccc(-c2cc(=O)c3c(O)cc(O[C@@H]4O[C@H](CO[C@@H]5O[C@@H](C)[C@H](O)[C@@H](O)[C@H]5O)[C@@H](O)[C@H](O)[C@H]4O)cc3o2)cc1O`, the outcome in [1], in experiment [4], in experiment [8], in [9], in [17] and in experiment [19] was inactive. In [20], the compound was classed as inactive. In addition, the Potency result in experiment [2], in [3], in [5], in experiment [6], in experiment [12] and in [13] was “inactive” in each case. Besides, the Potency entry in experiment [14], in experiment [15] and in experiment [16] was “inactive” each time.
Take `Oc1cn2c(n1)Nc1ccc(Cl)c(Cl)c1C2`: in experiment [1], the activity change is -0.534% [at 18.9 µM]. The activity change, negative = inhibition is -20% [at 19 µM] in [2], -0.393% [at 19 µM] in experiment [11] and 2.35% [at 18.9 µM] in experiment [14]. For the same compound, the activation in experiment [3] is -3.28% [at 19 µM]; in [7], 1.01% [at 19 µM]; in experiment [9], -1.28% [at 19 µM]; in experiment [13] it was -0.586% [at 19 µM]. For the same compound, in experiment [4], the activity, negative = inhibition is 0.533% [at 19 µM]. For the same compound, the activity change, negative = cytotoxicity in experiment [5] is 0.214% [at 19 µM]; in experiment [6], 8.72% [at 19 µM]; in [8], 4.54% [at 19 µM]; in experiment [15], 6.36% [at 18.9 µM]; in experiment [16] it was 10.9% [at 19 µM]; in experiment [18], -0.153% [at 15.8 µM]. The cAMP activity change in experiment [10] is -0.126% [at 18.9 µM]. The viability change, negative = cytotoxic in experiment [17] was 8.57% [at 15.8 µM].
On to `N[C@@H](CCC(=O)Nc1ccc([N+](=O)[O-])cc1)C(=O)O`, for which the call in [1], in experiment [4], in experiment [9], in experiment [10], in experiment [11] and in experiment [17] was inactive. In addition, the compound was classed as inactive in experiment [18] and in experiment [20]. Moreover, the Potency entry in [2], in [3], in experiment [6], in [7], in experiment [12] and in experiment [13] was “inactive” each time. The Potency result in [15] and in experiment [16] was “inactive” in each case. Besides, the Potency in experiment [5] is 48.6 µM (active).
Regarding `Nc1ccc(S(=O)(=O)Nc2ccc(Cl)nn2)cc1`, the compound was classed as inactive in [1], in experiment [4], in experiment [8], in experiment [9], in experiment [17] and in experiment [18]. The call in experiment [20] was inactive. For the same compound, the Potency entry in experiment [2], in experiment [3], in experiment [5], in experiment [6], in experiment [7] and in experiment [12] was “inactive” throughout. Besides, the Potency entry in experiment [13], in experiment [14], in experiment [15] and in experiment [16] was “inactive” throughout.
